Consider 14 compounds from PubChem BioAssay (NCI).

Some test systems named below: SK-MEL-2 melanoma; EKVX NSCLC; SN12C renal; UO-31 renal; TK-10 renal; ACHN renal; CAKI-1 renal; A498 renal; CCRF-CEM leukemia; MOLT-4 leukemia.
Assay in all cases: NCI-60 one-dose screen, 48 h (100 = growth as untreated, 0 = no growth, -100 = all killed)
Holding throughout (settings): 10 µM unless noted

About 83,000 compounds went through this panel and 20% of them were active in at least one assay; those are over-represented in the sample as a whole.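 The endpoint reported here, percent growth, reads 100 for growth as untreated, 0 for no net growth and -100 for all cells dead.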 A number with no mark means an inactive call. Activity calls are given as the source filed them. The calls were made as follows: active = growth percent below 10; inactive = the rest.

In the case of `Cn1cc(-c2nonc2-c2cn(C)c3ccccc23)c2ccccc21`, the growth in the experiment with SK-MEL-2 melanoma is 35.6%; with EKVX NSCLC it was 40.4%; in the experiment on SN12C renal it was 43.6%; in the experiment with UO-31 renal it was 40.5%; with TK-10 renal it was 62.5%; in the experiment on ACHN renal, 44.4%. Also, the growth with CAKI-1 renal is 31.3%; in the experiment with A498 renal it was 12.3%; in the experiment on CCRF-CEM leukemia, 9.67% (active); with MOLT-4 leukemia it was 17.5%.
Take `O=C(OC(CO)C(=O)NC12CC3CC(CC(C3)C1)C2)c1ccc(Cl)cc1` (stereo not given): the growth with SK-MEL-2 melanoma is 106%; in the experiment with EKVX NSCLC, 96.9%; in the experiment on SN12C renal it was 109%; in the experiment with UO-31 renal it was 88.7%; with TK-10 renal, 102%; in the experiment on ACHN renal it was 100%. For the same compound, the growth with CAKI-1 renal is 99.4%; in the experiment on A498 renal, 103%; with CCRF-CEM leukemia, 88.8%; with MOLT-4 leukemia it was 98.7%.
Regarding `COC(=O)CC[C@@H]1O[C@@H](c2cccc(C(F)(F)F)c2)[C@@H](O)[C@H]1O`, the growth was 103% in the experiment on SK-MEL-2 melanoma; 97.7% in the experiment with EKVX NSCLC; 106% in the experiment with SN12C renal; 92.9% with UO-31 renal; 98.9% in the experiment on TK-10 renal; 103% in the experiment on ACHN renal. Also, the growth is 94% with CAKI-1 renal, 106% in the experiment on A498 renal, 109% in the experiment with CCRF-CEM leukemia and 104% with MOLT-4 leukemia.
With `CN(C)CCNC(=O)c1cc2c3cc(Cl)ccc3[nH]c2c2ncccc12`, the growth is 47.9% in the experiment with SK-MEL-2 melanoma; 22.1% in the experiment on EKVX NSCLC; 10.2% in the experiment on SN12C renal; 6.68% (active) in the experiment on UO-31 renal; 42.8% with TK-10 renal; 10.2% in the experiment with ACHN renal. Also, the growth was 23.8% with CAKI-1 renal, 26.7% in the experiment with A498 renal, -13.2% (active) in the experiment on CCRF-CEM leukemia and -12.4% (active) with MOLT-4 leukemia.
As for `O=[N+]([O-])c1ccc(O)cc1Br`, the growth is 97.8% with SK-MEL-2 melanoma; 98% in the experiment on EKVX NSCLC; 98% with SN12C renal; 83.8% in the experiment with UO-31 renal; 99.9% in the experiment on TK-10 renal; 99.2% in the experiment on ACHN renal. The growth was 94.5% in the experiment with CAKI-1 renal, 81.6% in the experiment on A498 renal, 95.2% in the experiment on CCRF-CEM leukemia and 104% with MOLT-4 leukemia.
For `Cc1cc(=O)n(C(=O)Nc2ccccc2Cl)c2cc(O)ccc12`, the growth with SK-MEL-2 melanoma is 118%; with EKVX NSCLC it was 108%; in the experiment with SN12C renal, 98.5%; in the experiment on UO-31 renal it was 76.9%; with TK-10 renal, 101%; with ACHN renal, 100%. Moreover, the growth in the experiment with CAKI-1 renal is 92.3%; in the experiment with A498 renal, 109%; in the experiment with CCRF-CEM leukemia, 93.9%; with MOLT-4 leukemia, 110%.
Take `COc1cc(-c2cncn2-c2ccc(-c3nc4ccc(F)cc4s3)cc2)ccc1F`: the growth in the experiment on SK-MEL-2 melanoma is 37.7%; with EKVX NSCLC, 95.8%; in the experiment with SN12C renal it was 94.7%; with UO-31 renal, 71.9%; in the experiment with TK-10 renal, 92.1%; in the experiment on ACHN renal it was 3.23% (active). For the same compound, the growth with CAKI-1 renal is 25.7%; in the experiment on A498 renal, 74.5%; with CCRF-CEM leukemia it was 81.5%; with MOLT-4 leukemia it was 63.6%.
As for `O=C(N(c1ccccc1)c1ccccc1)n1cc(I)c2nc(Cl)nc(Cl)c21`, the growth with SK-MEL-2 melanoma is 70.5%; in the experiment with EKVX NSCLC, 71.1%; in the experiment on SN12C renal, 34.8%; in the experiment with UO-31 renal, 54.4%; with TK-10 renal, 86.8%; with ACHN renal, 57.9%. The growth in the experiment with CAKI-1 renal was 39.6%; with A498 renal, 67.9%; with CCRF-CEM leukemia it was 4.32% (active); with MOLT-4 leukemia, 2.48% (active).
With `NC(Cc1ccc(O)c([N+](=O)[O-])c1)C(=O)O` (stereo not given), the growth was 109% with SK-MEL-2 melanoma; 111% with EKVX NSCLC; 95.7% in the experiment on SN12C renal; 88.2% in the experiment with UO-31 renal; 94.4% in the experiment on TK-10 renal; 99.2% in the experiment with ACHN renal. The growth with CAKI-1 renal was 93.9%; in the experiment on A498 renal it was 105%; in the experiment on CCRF-CEM leukemia, 88.7%; in the experiment on MOLT-4 leukemia, 96%.
For `CSc1nc2ccccc2cc1/C=C1/C=C(c2ccccc2)NC1=O`, the growth with SK-MEL-2 melanoma was 81%; in the experiment on EKVX NSCLC, 84.9%; in the experiment with SN12C renal, 94.1%; in the experiment on UO-31 renal, 91.9%; in the experiment with TK-10 renal, 123%; in the experiment on ACHN renal, 102%. The growth in the experiment on CAKI-1 renal is 77.9%; in the experiment on A498 renal it was 69.9%; in the experiment with CCRF-CEM leukemia it was 68.8%; in the experiment with MOLT-4 leukemia, 36.3%.
As for `CCOc1ccc(NC(=O)CSc2oc(-c3ccccc3)nc2S(=O)(=O)c2ccc(C)cc2)cc1`, the growth in the experiment with SK-MEL-2 melanoma is 96.6%; in the experiment on EKVX NSCLC, 75.1%; with SN12C renal, 85.2%; in the experiment on UO-31 renal it was 103%; with TK-10 renal, 82.4%; in the experiment with ACHN renal, 58.9%. For the same compound, the growth was 83.9% in the experiment on CAKI-1 renal, 86.2% in the experiment with A498 renal, 84.8% in the experiment with CCRF-CEM leukemia and 66.1% in the experiment on MOLT-4 leukemia.
In the case of `S=c1sc2c(Cl)nc(-c3cccnc3)nc2n1-c1ccccc1`, the growth in the experiment with SK-MEL-2 melanoma was 21.6%; in the experiment on EKVX NSCLC, 89.6%; with SN12C renal, 2% (active); in the experiment with UO-31 renal, -85.6% (active); in the experiment on TK-10 renal, 90.2%; in the experiment with ACHN renal it was -6.92% (active). In addition, the growth was 73.9% in the experiment with CAKI-1 renal, 92% in the experiment with A498 renal, -31.7% (active) with CCRF-CEM leukemia and -41.5% (active) in the experiment on MOLT-4 leukemia.
With `C=CCSc1nnc(NC(=O)CCl)s1`, the growth with SK-MEL-2 melanoma is 103%; with EKVX NSCLC, 100%; in the experiment on SN12C renal, 95.2%; in the experiment on UO-31 renal, 95.5%; in the experiment with TK-10 renal, 108%; with ACHN renal, 94.5%. The growth with CAKI-1 renal was 93.3%; with A498 renal it was 90.3%; in the experiment on CCRF-CEM leukemia it was 77.2%; in the experiment on MOLT-4 leukemia it was 90.7%.
Turning to `O=C(O)c1ccc(-n2cc(/C=N/Nc3ccccc3)c(-c3ccc(F)cc3F)n2)cc1`, the growth was 15.4% with SK-MEL-2 melanoma; 55.2% with EKVX NSCLC; 73.1% in the experiment on SN12C renal; 13% with UO-31 renal; 57.4% in the experiment on TK-10 renal; 47.1% in the experiment on ACHN renal. Besides, the growth in the experiment on CAKI-1 renal was 28.5%; with A498 renal, 81.7%; with CCRF-CEM leukemia, 26.6%; in the experiment on MOLT-4 leukemia it was 38.7%.
